# According to publication PMC6919601, “Identification of Plasmodium dipeptidyl aminopeptidase allosteric inhibitors by high throughput screening” (PLoS ONE, 2019):
# Among all 110,000 compounds or so, about 230 (0.21%) showed an effect of 50% or more. Shown is part of a subset that was picked to be rich in strong results.
# Molecular target: DPAP1 (Plasmodium falciparum, UniProt Q8IIJ9)
# Assay: primary screen, percent inhibition; read by cleavage of a fluorogenic dipeptide substrate; higher = more effect of the substance
# Design: species or system P. falciparum D10 trophozoite lysates; single well
# 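Further: 30 min substrate incubation versus DMSO and 10 µM JCP410 controls.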
# Sequence of DPAP1 (Q8IIJ9 whole entry, looked up): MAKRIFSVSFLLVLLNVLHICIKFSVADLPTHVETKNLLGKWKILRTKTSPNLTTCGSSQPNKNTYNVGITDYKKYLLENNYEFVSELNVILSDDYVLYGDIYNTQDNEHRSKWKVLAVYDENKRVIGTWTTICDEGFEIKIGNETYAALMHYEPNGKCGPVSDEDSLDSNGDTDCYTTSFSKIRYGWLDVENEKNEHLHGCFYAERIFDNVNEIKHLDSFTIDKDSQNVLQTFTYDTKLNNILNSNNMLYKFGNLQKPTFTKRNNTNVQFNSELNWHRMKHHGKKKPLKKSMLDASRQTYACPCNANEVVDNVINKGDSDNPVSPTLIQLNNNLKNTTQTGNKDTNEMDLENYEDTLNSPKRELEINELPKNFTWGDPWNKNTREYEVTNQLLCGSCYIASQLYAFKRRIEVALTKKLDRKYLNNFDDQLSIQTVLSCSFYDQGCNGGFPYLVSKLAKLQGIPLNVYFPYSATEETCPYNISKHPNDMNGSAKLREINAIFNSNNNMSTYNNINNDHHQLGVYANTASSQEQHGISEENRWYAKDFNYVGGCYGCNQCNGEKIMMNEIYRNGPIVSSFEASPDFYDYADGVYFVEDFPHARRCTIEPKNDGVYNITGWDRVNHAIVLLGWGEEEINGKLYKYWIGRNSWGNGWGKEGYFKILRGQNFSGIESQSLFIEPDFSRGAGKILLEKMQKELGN
row,SMILES,% Inhibition @ 10 uM [%]
1,CCOC(=O)c1c(-c2ccc(F)cc2)csc1NC(=O)c1c(-c2ccccc2)noc1C,0.64
2,Cc1ccc(N(CC(=O)Nc2ccc(CC#N)cc2)S(=O)(=O)c2ccccc2)c(C)c1,-6.77
3,COc1cc(C(=O)NCc2nnc(SCC(=O)NC3CCCCC3)o2)cc(OC)c1OC,1.64
4,COc1ccc2nc(Cl)c(C3CC(c4ccc(Cl)cc4)=NN3C(C)=O)cc2c1 (stereo not drawn),4.18
5,Cc1ccccc1C1CC(=O)N2CN(Cc3ccccc3)CSC2=C1C#N (stereo not drawn),31.2
6,O=C(c1ccc(Oc2ccccc2)cc1)c1nc2c(n1O)CCCC2,1.74
7,COCc1c(C#N)c(S)nc(C)c1[N+](=O)[O-],30.8
8,C=CCOCC(O)CSc1nc(C)cc(C)n1 (stereo not drawn),3.48
9,CCN(CC)C(=O)CSc1nc2c(c(C(F)(F)F)c1C#N)CCC2,5.64
10,Cc1nnc2c(NCc3ccc4c(c3)OCO4)nc3ccc(C(=O)c4ccccc4)cc3n12,79.7
11,CCSC1=NSC2=NC(=O)/C(=C\c3c(C)[nH]c4ccccc34)C(=N)N12,4.79
12,COc1ccc(C(=O)N2CCC(N3CCCCCC3)CC2)cc1,1.91
13,O=C1NC(=O)c2c1cc1c3c2C2C=CCC2CN3CC2CC=CC12 (stereo not drawn),64.9
14,Cc1ccc2c(c1)-c1onc(C(=O)NCCN(C)C)c1CO2,-4.37
15,C=CCN1C(=O)C(CC(=O)NCC)S/C1=N\c1cccc2ccccc12 (stereo not drawn),0.512
16,O=C(COc1ccccc1)NC(Cc1c[nH]c2ccccc12)C(=O)O (stereo not drawn),10.2
17,COc1ccc(-c2cc(C(F)(F)F)nc(SCC(=O)N3CCOCC3)n2)cc1,-8.55
18,COc1ccccc1-c1nn2c(C3COc4ccccc4O3)nnc2s1 (stereo not drawn),7.5
19,O=C(N/C(=C\c1ccco1)C(=O)N1CCN(C/C=C/c2ccccc2)CC1)c1ccccc1,2.09
20,Cc1oc2c(C)c3oc(=O)c(CC(=O)N4CCOCC4)c(C)c3cc2c1-c1ccccc1,2.54
21,COCCn1c(=N)c(C(=O)NCC2CCCO2)cc2c(=O)n3cc(C)ccc3nc21 (stereo not drawn),94.3
22,O=c1[nH]c2sc3c(c2c(=O)n1-c1ccc(Cl)c(Cl)c1)CCC3,-2.48
23,COCCN1C(=O)/C(=C/c2cccc(C)c2)S/C1=N\c1ccccc1,64.4
24,O=C(/C=C/c1ccco1)c1ccc(F)cc1,14.1
25,C=C(C)Cn1c(=S)[nH]c2sc3c(c2c1=O)CCCC3,57.3
26,CN1CSC2=C(C#N)C(c3cccc(OCc4ccccc4)c3)CC(=O)N2C1 (stereo not drawn),71.1

row,SMILES,% Inhibition @ 10 uM [%]
1,CCn1c2ccccc2n2cc(-c3ccc4c(c3)OCO4)nc12,0.486
2,C=CCOc1ccc(C2c3c(oc4ccccc4c3=O)C(=O)N2c2nc(C)c(C(=O)OC)s2)cc1 (stereo not drawn),3.12
3,CCC(C)NC(=O)c1ccccc1NS(=O)(=O)c1ccc(NC(C)=O)cc1 (stereo not drawn),-0.872
4,CNC(=S)N(CCc1c(C)[nH]c2ccc(Cl)cc12)Cc1ccccn1,-4.14
5,COc1ccc2ccccc2c1C1CC(=O)N2CN(C)CSC2=C1C#N (stereo not drawn),36.5
6,OC(c1ccccc1)c1nc2ccccc2n1CCc1ccccc1 (stereo not drawn),-2.92
7,COc1ccc(C2=NN3C(C2)c2cccc(OC)c2OC3(C)C)cc1 (stereo not drawn),38.5
8,CN(C)c1ccc(NC(=O)NC2CCCCC2)cc1,-12.2
9,c1ccc(CSc2nccn2Cc2ccccc2)cc1,-1.97
10,CCCCSc1nc(-c2cccs2)cc(C(F)(F)F)c1C#N,60.7
11,Cc1oc(-c2ccc3c(c2)OCCO3)cc1C(=O)NCC(=O)O,-1.69
12,N#Cc1c(-c2ccc(F)cc2)cc(C2CC2)nc1S,4.63
13,Fc1ccc2[nH]c3nc(S)nnc3c2c1,56
14,CN1CCc2c(c(S)sc(=N)c2C#N)C1,5.59
15,O=c1oc2c3c(c(Cl)cc2c2c1CCCC2)OCN(Cc1ccco1)C3,4.13
16,Cc1sc2[nH]c(=S)n(-c3ccccc3)c(=O)c2c1C,72.2
17,CCC(C)C(NCCC(=O)c1ccc(Br)cc1)C(=O)O (stereo not drawn),-7.23
18,O=C(NCCc1ccccc1)c1noc2c1CCc1ccccc1-2,-7.85
19,CCCCOc1ccc(C2=NC(=O)/C(=C/c3cccc(OC)c3OC)O2)cc1,2.1
20,CC1CC(C)CN(CCCNC(=O)Cn2ncn3nc(-c4cccs4)cc3c2=O)C1 (stereo not drawn),2.27
21,CCc1nc2ccccc2c(NC(=O)CN2CCCC2)c1C,-4.96
22,N#CC1=C(N)Oc2[nH]nc(-c3ccncc3)c2C1c1ccncc1 (stereo not drawn),3.92
23,CCSc1nc(-c2ccc(OC)cc2)cc(C(F)(F)F)c1C#N,-1.4
24,CCOc1ccc(CCNC(=O)c2noc3c2COc2ccccc2-3)cc1OCC,80.8
25,Cn1c(S)nc2c(=O)oc3ccccc3c21,56.8
